# From PubChem BioAssay
# Most compounds without a hit are left out; they make up all but 10% or so of the library.
# RORg inh: inhibitors of mouse ROR gamma transcriptional activity. P51450. Drosophila S2 Gal4-RORgamma UAS-luciferase reporter, 20 h. Potency, µM (top dose mostly 53.6 µM), without a hit: at the highest dose activity change, negative = inhibition, hits mostly inhibitors. 310,000 compounds, 5.4% hits; note: % is set by controls: 0 for no effect and ±100 for the full control effect; nearly all actives have a fitted effect of over 60% in size
# Target sequence (P51450 whole entry, looked up, the tested form may be a part): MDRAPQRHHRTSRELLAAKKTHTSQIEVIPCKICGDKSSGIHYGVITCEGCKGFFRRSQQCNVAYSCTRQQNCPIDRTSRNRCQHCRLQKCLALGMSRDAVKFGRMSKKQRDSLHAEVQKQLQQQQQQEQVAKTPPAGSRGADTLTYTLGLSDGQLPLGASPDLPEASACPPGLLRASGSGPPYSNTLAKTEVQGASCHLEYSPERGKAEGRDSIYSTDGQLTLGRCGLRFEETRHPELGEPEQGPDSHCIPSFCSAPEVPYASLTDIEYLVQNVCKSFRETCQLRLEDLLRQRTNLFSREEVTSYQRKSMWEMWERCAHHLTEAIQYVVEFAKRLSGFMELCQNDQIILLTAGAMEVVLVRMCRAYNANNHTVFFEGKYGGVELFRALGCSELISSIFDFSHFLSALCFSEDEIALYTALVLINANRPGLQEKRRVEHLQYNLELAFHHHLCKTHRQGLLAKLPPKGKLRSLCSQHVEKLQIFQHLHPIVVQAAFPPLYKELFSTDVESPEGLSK
#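 In this cell-based reporter format, copper sulfate (700 uM final) drives Gal4–ROR gamma fusion expression from a metallothionein promoter in Drosophila Schneider cells; compounds preincubated 1 hr, reporter read after 20 hr at ambient temperature.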
# MCF10A rereplic: induces DNA re-replication in MCF 10a normal breast cells. Potency, µM (titrated, usually from 46.1 µM), for inactives: at the top dose activity, positive = re-replication, actives largely listed as activators. MCF 10A DNA re-replication, Hoechst nuclear intensity, 48 h. 350,000 compounds, 2.9% hits; note: % of control where 0% means no effect; nearly all actives have a fitted effect of over 50% in size
# KB-V1 cytotox: kills drug-selected multidrug resistant KB-V1 cells | KB-V1 MDR cells viability, CellTiter-Glo, 72 h | Potency, µM (series often up to 46.1 µM), hits mostly cytotoxic | 400,000 compounds, 3.4% hits; note: % is set by controls: 0 for no effect and ±100 for the full control effect; nearly all actives have a fitted effect of over 60% in size
#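 Following 72 h at 37 degrees C with compound, KB-V1 cell viability was read by CellTiter-Glo luminescence, medium being phenol-red-free DMEM plus 10% FBS; concentration-response parameters came from normalized, curve-fitted qHTS data.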
# Gal4-VP16 FLuc: Gal4-VP16 reporter inhibition counter-screen. Potency, µM (titrated, usually from 53.6 µM), for the others: at the top dose activity, negative = inhibition, hits mostly inhibitors. 310,000 compounds, 3.5% hits. Drosophila S2 Gal4-VP16 UAS-luciferase, luminescence, 20 h;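 note: Gal4-VP16 expression switched on by copper sulfate through the metallothionein promoter; % is set by controls: 0 for no effect and ±100 for the full control effect; nearly all actives have a fitted effect of over 50% in size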
# SW480 rereplic: induces DNA re-replication in SW480 colon adenocarcinoma cells; SW480 DNA re-replication, Hoechst DNA content imaging, 48 h; Potency, µM (highest dose often 46.1 µM), inactives show top-dose re-replication activation, hits mostly activators; 340,000 compounds, 1.8% hits; note: % of control where 0% means no effect; nearly all actives have a fitted effect of over 55% in size
#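 Hoechst fluorescence of nuclei (405 nm excitation, 500-530 nm emission) measured by plate-scanning imager after 48 hr compound exposure at 37 C; re-replication scored as increased number of nuclei with elevated intensity.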
# KB-3-1 cytotox: KB-3-1 parental cell cytotoxicity; Potency, µM (highest dose often 46.1 µM), actives largely listed as cytotoxic; KB-3-1 viability, CellTiter-Glo ATP luminescence, 72 h; 400,000 compounds, 1.4% hits; note: % is set by controls: 0 for no effect and ±100 for the full control effect; nearly all actives have a fitted effect of over 60% in size
#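 Luminescent ATP read-out (CellTiter-Glo) measures survival of drug-naive KB-3-1 cells after 72 h compound exposure at 37 °C. Titration series was screened from lowest to highest concentration, with DMSO vehicle plates as background controls.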
# Active calls of the source: *; i = inactive; ? = inconclusive; / = not tested or not shown; [ ] = another dose, or the depositor's remark. Calls come from the whole dose curve; as a rule, active = well fitted curve in the direction sought with a large enough effect; inconclusive = small, poorly fitted or top-dose-only effect, or another doubt; inactive = no such curve, though single readings can be large; an effect the other way counts as inactive or inconclusive. Potency is the fitted concentration of half-maximal effect.
SMILES,RORg inh,MCF10A rereplic,KB-V1 cytotox,Gal4-VP16 FLuc,SW480 rereplic,KB-3-1 cytotox
O=C(N/N=C/C=C/c1ccccc1)c1cccs1,2.8µM*,-3%,i,2.8µM*,0%,i
CC1(Cc2ccc(F)c(Cl)c2)C(=O)Nc2c(Cl)cccc21 (stereo not drawn),/,/,?,/,/,i
Cc1cc(C)c2c(=O)c3c(oc2c1)C(=O)N(Cc1ccco1)C3c1ccccc1F (stereo not drawn),/,/,i,/,/,i
O=C1c2ccccc2-c2c1c1ccccc1c(=O)n2-c1ccccc1,/,?,i,/,1%,i
O=C(Nc1cccc(C(F)(F)F)c1)c1ccc2sc([C@H]3C[C@H](O)[C@@H](CO)O3)nc2c1,/,/,i,/,/,i
Cc1ccc(Cl)cc1N1CCN(C(=O)CSc2ccsc2[N+](=O)[O-])CC1,?,?,5.2µM*,-4%,-5%,i
CCOC(=O)CNC(=S)n1cnc(N)n1,7.9µM*,2%,i,-15%,13%,?
CC(C)(C)OC(=O)[C@H](CCCCN)NC(=O)c1[nH]cnc1C(=O)N[C@@H](Cc1ccccc1)C(=O)OCc1ccccc1,/,-9%,i,/,-2%,i
CCc1ccc2oc(-c3cccc(NC(=O)C(C)(C)Oc4ccc(Br)cc4)c3)nc2c1,/,/,i,/,/,i
CCc1ccccc1NC(=O)CN(C)Cc1nc(N)nc(Nc2ccccc2C)n1,8%,4%,3.3µM*,3%,6%,i
O=C(Nc1ccc(NC(=S)NC(=O)c2ccco2)cc1)c1ccccc1,?,-7%,?,-11%,-15%,i
[2H]c1c([2H])c([2H])c(-c2nc(N3CCCCCC3)sc2C(=O)c2ccccc2)c([2H])c1[2H],-10%,7.3µM*,i,-9%,?,i
CC(O)CN=c1cc(-c2ccccc2)oc2ccc(Cl)cc12 (stereo not drawn),-3%,?,?,1%,25%,21µM*
Cc1ccc(Nc2nc(N)c([N+](=O)[O-])c(NCc3ccco3)n2)cc1C,?,?,12µM*,-2%,18%,23µM*
CCc1ccccc1NC1Nc2cc(C)nn2S1 (stereo not drawn),5.6µM*,-3%,i,13µM*,6%,i
Cc1cc(=O)[nH]c(SCCOc2ccc3c(c2)CCC3)n1,-41%,?,i,-11%,1.8µM*,i
CCOCc1nnc(NC(=O)c2cc(OC)c(OC)cc2[N+](=O)[O-])s1,25%,-11%,i,-2%,-10%,i
Cc1ccc(OCCN2CCN(C(=O)CCC(=O)Nc3nnc(C(C)C)s3)CC2)cc1,38%,0%,?,13µM*,-1%,i
O=C(C[n+]1ccc(Cl)c2ccc(Cl)cc21)c1ccc(F)cc1,/,/,i,/,/,?
COc1ccc(Cl)cc1-c1n[nH]c(=S)n1Cc1ccccc1,5µM*,-1%,i,5µM*,-1%,i
O=c1[nH]cnc2scc(-c3ccc(Br)cc3)c12,-7%,-6%,?,2%,-1%,i
Cc1ccc(C)c(NC(=S)NC2CC3CCCC(C2)N3CC(C)C)c1 (stereo not drawn),14µM*,10%,?,?,-1%,i
CCOC(=O)CC(=O)CSc1ncnc2c1nnn2-c1ccc(OC)cc1,8.9µM*,2%,i,-3%,-4%,i
O=C1C(Cl)=C(NCc2cccnc2)C(=O)c2ccccc21,10µM*,?,?,?,?,?
O=C(Nc1ncn[nH]1)c1cccc(F)c1,/,12%,i,/,-12%,i
SMILES,RORg inh,MCF10A rereplic,KB-V1 cytotox,Gal4-VP16 FLuc,SW480 rereplic,KB-3-1 cytotox
COc1ccc(-c2csc(N3CCN(S(=O)(=O)c4ccc5c(c4)NC(=O)CO5)CC3)n2)cc1,-3%,33%,?,-2%,9.2µM*,?
CCn1c(CC(=O)Nc2cccc(OC)c2)nnc1SCC(=O)N1CCN(c2ccccc2)CC1,-21%,-7%,i,3%,-13%,i
Cc1ccc(C(=O)c2cn(Cc3cccc(C)c3)c3nc(C)ccc3c2=O)cc1,/,/,i,/,/,i
CC(C)(C)NC(=O)C(c1ccncc1)N(C(=O)Cn1nnc(-c2ccc(F)cc2)n1)c1cccc(F)c1 (stereo not drawn),1%,3%,i,7%,-2%,i
Cc1ccc(S(=O)(=O)N(CC(=O)Nc2ccc3c(c2)OCO3)c2ccc(C)c(Cl)c2)cc1,/,/,i,/,/,i
CCOC(=O)OCC1OC(c2ccc(C(C)=O)cc2)C=CC1OC(=O)OCC (stereo not drawn),2%[10 µM],/,/,-18%[10 µM],/,/
COc1ccc([C@H]2CC(=O)C=C(c3c(OC)cccc3OC)C2)cc1,/,1.2µM*,?,/,18µM*,?
CC1(C(=O)Nc2cccc(Oc3ccccc3)c2)Cc2c(-c3ccc4c(c3)OCO4)ccnc2O1 (stereo not drawn),/,/,5.8µM*,/,/,4.6µM*
CC(=O)Nc1cccc(/C(C)=N/NC(=O)c2ccc(O)cc2)c1,11µM*,-2%,?,?,-5%,i
Cc1ccc(CN2CCCn3nc(C(=O)NCc4ccc(OC(C)C)cc4)cc3C2=O)cc1,/,/,i,/,/,?
O=C1C(Cc2ccccc2)S/C(=N/N=C/c2ccco2)N1c1ccccc1 (stereo not drawn),-11%,?,i,-22%,1%,i
O=C(O)[C@H](Cc1ccccc1)NC(=O)N1CCOCC1,5µM*,-3%,i,0%,-6%,i
CC(NC(=O)[C@H](Cc1c[nH]c2ccccc12)NC(=O)[C@@H]1Cc2ccccc2CN1)c1ccccc1 (stereo partly drawn),25%,13%,i,-2%,0%,i
Cc1ccc(/C=C/C(=O)NC2=NCCS2)cc1,11µM*,-3%,i,?,-3%,i
COc1ccc2c(Sc3ccc(Cl)cc3)c(C(=O)N3CCCCC3)[nH]c2c1,/,/,i,/,/,i
COc1ccccc1NC(=O)Cc1csc(NC(=S)Nc2ccccc2)n1,1.1µM*,?,9.2µM*,3.2µM*,2.6µM*,?
Cc1ccc(C2/C(=C(/O)c3cnn(-c4ccccc4)c3C)C(=O)C(=O)N2CCCN2CCOCC2)o1 (stereo not drawn),8%,/,/,28%,/,/
CC1(C)Nc2ccc(O)cc2-c2c1ssc2=S,8.9µM*,?,i,?,-5%,i
COc1ccc(/C=C/C(=O)NC(=S)NNC(=O)c2ccco2)cc1OC,-8%,-3%,?,-3%,-1%,i
O=S(=O)(NC1CCCCC1)c1ccc(Cl)s1,?,21µM*,?,?,?,i
c1ccc(-c2nc(-c3cccc4ccccc34)c(NC3CCCCC3)o2)cc1,6%,/,/,-10%,/,/
